Measurements as given in PubChem BioAssay (NCATS).
Results filed as inconclusive are left out. Entries that show only a call come without a potency. Active and inactive are the calls of the source. Calls come from the whole dose curve; as a rule, active = well fitted activation curve with a large enough effect; inconclusive = small, poorly fitted or top-dose-only effect; inactive = no such curve, though single readings can be large or run the other way.

experiment: Validation screen for small molecules that induce genotoxicity in human embryonic kidney (HEK293T) cells expressing luciferase-tagged ELG1 (AID 493106); conditions: luminescence; series mostly up to 46.1 µM
Description: NIH Molecular Libraries Probe Production Network [MLPCN]
NIH Chemical Genomics Center [NCGC]
Assay Provider: Kyungjae Myung, NHGRI, NIH
Keywords: MLPCN, qHTS, NCGC, genotoxicity, cancer
Cancer cells divide rapidly compared to normal cells in the body. During cell division, cancer cells need to duplicate their genome by DNA replication. The failure of genome duplication leads to cancer cells' death. Therefore, inhibitors of DNA replication could specifically kill cancer cells. Based on this concept, many chemotherapeutic agents were developed and have been used to treat cancer patients. However, there are a limited number of agents available in the clinical setting, and some of those that do exist have low efficacy and severe side effects. Therefore, if we can find the compounds that effectively block DNA replication either by directly damaging DNA or by inhibiting other cellular mechanisms, the options for cancer treatment will be broadened. With this in mind, we developed a quantitative high-throughput ELG1-luciferase reporter gene assay. Since the level of human ELG1 protein is enhanced in response to genetic stresses, increases in luciferase activity can be used to identify compounds that cause genetic stress.
For genotoxicity screening, 2,000 cells in 5 uL/well were dispensed into white, solid-bottom 1536-well plates using a solenoid-based dispenser. Following transfer of 23 nL compound or DMSO vehicle by a pin tool, the plates were incubated 16 hr at 37 °C and 5% CO2. 5 ul ONE-Glo (Promega) was then added to each plate and following a 30 min incubation at room temperature, luciferase activity was quantified on a ViewLux CCD-based plate reader.
Potency is the fitted concentration of half-maximal effect.

Structure (SMILES)	Potency
CC[C@@H](CO)NC(=O)[C@@H]1C=C2c3cccc4c3c(cn4C)C[C@H]2N(C)C1	inactive
Cc1cccc(C)c1NC(=O)CN1CCCC1=O	inactive
COc1cc2c(c(OC)c1OC)-c1ccc(OC)c(=O)cc1[C@@H](NC(C)=O)CC2	461 nM (active)
C=C(C)[C@H]1Cc2c(ccc3c2O[C@@H]2COc4cc(OC)c(OC)cc4[C@@H]2C3=O)O1	inactive
CC(=O)[C@H]1CC[C@H]2[C@@H]3CC[C@H]4C[C@](C)(O)CC[C@]4(C)[C@H]3CC[C@]12C	inactive
Cc1cccc(C)c1NC1=NCCCS1	inactive
CNCC(O)c1ccc(O)cc1 (configuration not stated)	inactive
CC[C@@H](CO)NC(=O)[C@@H]1C=C2c3cccc4[nH]cc(c34)C[C@H]2N(C)C1	inactive
CC(C)=CCOc1c2occc2cc2ccc(=O)oc12	inactive
CCCN1CCC[C@@H]2Cc3nc(N)ncc3C[C@H]21	inactive
CC(=O)[C@H]1CC[C@H]2[C@@H]3CC[C@H]4C[C@H](O)CC[C@]4(C)[C@H]3C(=O)C[C@]12C	inactive
COc1ccc(C(CN(C)C)C2(O)CCCCC2)cc1 (configuration not stated)	inactive
Cc1ccc(S(=O)(=O)N[C@@H](CCCCN)C(=O)CCl)cc1	inactive
NCC(CC(=O)O)c1ccc(Cl)cc1 (configuration not stated)	inactive
C[C@@H]1O[C@@H](O[C@H]2C[C@@H](O)[C@]3(CO)[C@H]4[C@H](O)C[C@]5(C)[C@@H](C6=CC(=O)OC6)CC[C@]5(O)[C@@H]4CC[C@]3(O)C2)[C@H](O)[C@H](O)[C@H]1O	inactive
O=c1[nH]c2ccccc2n1C1CCN(CCCC(c2ccc(F)cc2)c2ccc(F)cc2)CC1	inactive
N#CC(C#N)=Cc1ccc(O)c(O)c1	inactive
CN1C[C@H](CNC(=O)OCc2ccccc2)C[C@@H]2c3cccc4c3c(cn4C)C[C@H]21	inactive
CC(C)C(=O)Nc1ccc([N+](=O)[O-])c(C(F)(F)F)c1	inactive

Structure (SMILES)	Potency
c1ccc2c(c1)OCC(C1=NCCN1)O2 (configuration not stated)	inactive
CC(CCc1ccccc1)NC(C)C(O)c1ccc(O)cc1 (configuration not stated)	inactive
NCC1(CC(=O)O)CCCCC1	inactive
CCC1(C2=NCCN2)Cc2ccccc2O1 (configuration not stated)	inactive
Fc1ccc(C(OCCN2CCN(CCCc3ccccc3)CC2)c2ccc(F)cc2)cc1	inactive
CN(C)C(=O)C(CCN1CCC(O)(c2ccc(Cl)cc2)CC1)(c1ccccc1)c1ccccc1	inactive
c1ccc(C2CC2)c(OCC2=NCCN2)c1	inactive
CC(O)(CS(=O)(=O)c1ccc(F)cc1)C(=O)Nc1ccc(C#N)c(C(F)(F)F)c1 (configuration not stated)	inactive
CCCN1CCC[C@@H]2Cc3[nH]ncc3C[C@H]21	inactive
O=c1[nH]c2ccccc2n1CCCN1CCC(n2c(=O)[nH]c3cc(Cl)ccc32)CC1	inactive
CCCC(C)(COC(N)=O)COC(=O)NC(C)C (configuration not stated)	inactive
Nc1ccncc1	inactive
COc1ccccc1N1CCNCC1	inactive
NN=C(N)N	inactive
O=C1NCN(c2ccccc2)C12CCN(CC1COc3ccccc3O1)CC2 (configuration not stated)	inactive
NCC(O)c1ccc(O)cc1 (configuration not stated)	inactive
COC[C@H]1OC(=O)c2coc3c2[C@@]1(C)C1=C(C3=O)C2CCC(=O)[C@@]2(C)C[C@H]1OC(C)=O (some centres not stated)	inactive
Cc1ncc(CNC(=O)N(CCCl)N=O)c(N)n1	inactive
